Screens: PubChem BioAssay, National Center for Advancing Translational Sciences (NCATS)
This is a sample that favours compounds with a hit; in the whole collection about 2.2% have one here.
Mito fusion act: inhibitors of mitochondrial division or activators of mitochondrial fusion; S. cerevisiae fusion-defective mutant growth rescue, CellTiterGlo 48 h; Potency, µM (titrated, usually from 46.1 µM), most hits filed as activators; actives 0.23% (n = 320,000); also: nearly all actives have a fitted effect of over 45% in size
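Luminescent cell viability in 1536-well qHTS format served as the measure of rescued growth in ts fusion-mutant S. cerevisiae cultured on non-fermentable YPEG for 48 hours at 37C.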
aSyn rescue: inhibitors of alpha-synuclein toxicity in yeast; Yeast expressing alpha-synuclein, growth rescue, BacTiter-Glo, 24 h; Potency, µM (series often up to 46.1 µM), usual class: activators; actives 0.14% (n = 370,000); also: nearly all actives have a fitted effect of over 65% in size
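Screening used galactose-induced yeast with toxic alpha-synuclein levels, exposed to compound for 24 hr at 30 deg C. Cell growth, read with BacTiter-Glo luminescence, gave the measured signal.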
FUS suppressor: rescues growth of FUS-expressing yeast. Potency, µM (highest dose often 76.6 µM), most hits filed as activators. AID 1347120. actives 0.24% (n = 390,000). S. cerevisiae FUS-expressing, growth rescue, OD600, 24 h; also: nearly all actives have a fitted effect of over 55% in size
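Yeast FUS proteinopathy model; galactose-induced FUS (2%), starting OD 0.005. Cpds in dilution series, 24hr, 30C, 99% humidity. Abs 600 nm growth. Pos ctrl CP55940 (top 92uM final); neg ctrl DMSO.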
TDP-43 yeast inh: TDP-43 toxicity inhibition in yeast; Potency, µM (highest dose often 46.1 µM), actives largely listed as activators; actives 1.8% (n = 410,000); TDP-43 expressing yeast growth rescue, BacTiter-Glo, 24 h; AID 652104; also: nearly all actives have a fitted effect of over 50% in size
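Luminescence from BacTiter-Glo reports growth of TDP-43-expressing yeast after 24 hr at 30 deg C with compound. Cells were raffinose-pregrown to mid-log, then seeded in galactose medium at OD600=0.02.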
Abeta yeast res: compounds reversing amyloid beta toxicity in yeast. Potency, µM (top dose mostly 46.1 µM), actives largely listed as activators. yeast expressing A-beta42, growth rescue, OD600, 48 h; response scale: 0% DMSO, 100% iron-clioquinol control. actives 0.063% (n = 410,000); also: nearly all actives have a fitted effect of over 55% in size
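Yeast A-beta toxicity model in growth medium with pinned compounds, 48 h at 30 C; growth read as absorbance at 600 nm. Normalized to FeCl3/clioquinol equimolar mix (positive) and DMSO (negative).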
A number is an active result; – = inactive; ? = inconclusive; · = not tested or not shown; [ ] = another dose, or the depositor's remark. Calls follow the shape of the dose curve; as a rule, active = well fitted curve in the direction sought with a large enough effect; inconclusive = small, poorly fitted or top-dose-only effect, or another doubt; inactive = no such curve, though single readings can be large; an effect the other way counts as inactive or inconclusive.

SMILES	Mito fusion act	aSyn rescue	FUS suppressor	TDP-43 yeast inh	Abeta yeast res
COc1cccc(-c2nc(NCC3CCCO3)c3ccccc3n2)c1O (configuration not stated)	–	–	–	?	–
Cc1ccc(CNc2ncnc3c2cnn3-c2ccc(C)cc2C)cc1	·	·	–	35.5µM	–
Cc1nc(N2CCN(C(=O)COc3ccccc3)CC2)c2c(C)c(C)sc2n1	–	–	–	16µM	–
CC(C)Cn1c(=O)c2ccccc2n2c(CCC(=O)N3CCN(c4ccccc4)CC3)nnc12	·	·	–	–	–
COC(=O)N1C(=O)[C@](CC(C)C)(c2ccccc2)N1C(=O)OC	–	–	–	?	–
Cc1ccc(NC(=O)C(C)c2ccc([N+](=O)[O-])cc2)cc1Cl (configuration not stated)	?	–	–	11µM	?
Cc1nnc(SCc2c(Cl)cccc2Cl)s1	–	–	–	15.8µM	–
O=[N+]([O-])c1cccc(-c2ccc(/C=N/NC(=S)Nc3cccc(F)c3)o2)c1	–	–	–	17.8µM	?
Cc1noc(C)c1CSc1ccccc1C(=O)O	–	–	–	–	–
S=C(NCCSCc1ccccc1Cl)Nc1ccccc1	–	–	–	13µM	–
CCCCC[C@H](O)/C=C/[C@@H]1[C@@H](C/C=C\CCCC(=O)OC)[C@@H](O)C[C@H]1O	–	–	–	–	–
COc1ccccc1/C=C1\SC(N2CCC(C)CC2)=NC1=O	–	–	–	12.6µM	–
CN1C(=O)C2(Nc3ccccc3-c3nc4ccccc4n32)c2ccccc21 (configuration not stated)	–	–	50µM	–	–
CCOc1ccc(C(=O)/C=C/c2cc(OC)c(OC)c(OC)c2)cc1	–	–	–	–	–
COc1ccc(-n2cc(-c3ccc(Cl)cc3)[nH]c2=S)cc1	–	–	–	–	–
Cc1ccc(C2(c3noc(CN(C)Cc4cccnc4)n3)CCCC2)cc1	28µM	–	–	–	–
Cc1ccc(CN(Cc2ccco2)C(=O)COc2ccc(Cl)cc2)o1	·	·	–	–	–
NC(=S)N/N=C/c1ccc(Br)o1	–	–	–	–	–
Cn1c(=O)oc2cc(S(=O)(=O)N3CCCC(C(=O)NCCc4ccccc4)C3)ccc21 (configuration not stated)	·	·	–	–	–
O=C(CSc1cccc[n+]1[O-])CSc1cccc[n+]1[O-]	–	?	–	3.55µM	?
CCC(c1nnnn1Cc1cccs1)N1CCN(c2nc3ccccc3s2)CC1 (configuration not stated)	–	?	?	16µM	–
CC12CC3CC(C)(C1)CC(Nc1nc(N4CCOCC4)nc4ccccc14)(C3)C2	–	–	–	20µM	–
O=C(CCl)N(c1ccccc1)c1ccccc1	–	–	–	17.8µM	–
FC(F)(F)c1ccccc1-n1ccnc1	–	–	–	–	–
c1ccc(Sc2nc(N3CCCCC3)nc(N3CCCCC3)n2)nc1	–	–	–	16µM	–
SMILES	Mito fusion act	aSyn rescue	FUS suppressor	TDP-43 yeast inh	Abeta yeast res
Cc1ccc(-c2nc(CS(=O)CC(=O)N3CCN(c4cccc(Cl)c4)CC3)c(C)o2)cc1 (configuration not stated)	·	·	?	31.6µM	–
CCCCC(CC)CNC(=O)CCCc1nnc2n(CCC)c(=O)c3sccc3n12 (configuration not stated)	·	·	?	–	–
Nn1c(SCc2cccc(C(F)(F)F)c2)nnc1-c1ccco1	–	–	–	–	–
N/C(=N\OC(=O)c1cccc2ccccc12)c1ccccn1	–	–	–	–	–
COc1ccc2c(c1)c1nnc(SC(C)C)nc1n2C	·	7.9µM	·	·	·
Cc1csc2c(N3CCN(C(=S)Nc4ccc(C(F)(F)F)cc4)CC3)ncnc12	–	–	–	–	–
OC(c1ccccc1)(c1ccccc1)C1CCN(CCCNc2ccc(Cl)cc2Cl)CC1	·	·	–	·	·
COc1ccc(CC(=O)Nc2nc3c(s2)CC(C)CC3)cc1 (configuration not stated)	·	·	–	13µM	?
COc1ccccc1N1CCN(C(=O)c2cc(-c3ccc(C)cc3)on2)CC1	–	–	–	?	–
Clc1cccc(-c2nc3ccc(Cl)cn3c2Cc2ccsc2)c1	·	–	–	?	–
Clc1ccccc1Nc1ncnc2c1nc1n2CCCCC1	·	·	–	18µM	–
Cc1ccc2sc(N(Cc3cccnc3)C(=O)CCS(=O)(=O)c3ccccc3)nc2c1C	·	·	–	–	–
CCc1ccc(CN(C)C(=O)c2cc(COc3cc(C)c(Cl)c(C)c3)on2)nc1	–	?	?	20µM	–
COc1ccc(CNC(=O)c2cc(Nc3ccccc3C)nc3ccccc23)cc1	·	·	–	–	–
CCCCOC(=O)c1ccc(OC(=O)c2cccnc2)cc1	–	–	–	12.6µM	–
CCCC1CCC(c2ccc(C(N)=O)cc2)CC1 (configuration not stated)	–	–	–	–	–
CC(=O)CC[C@H]1CC[C@]2(CCCN(C(=O)c3ccco3)C2)O1	·	·	–	·	·
O=C(c1ccccc1F)N1CCN(S(=O)(=O)c2ccc3ccccc3c2)CC1	–	–	–	35µM	–
Cc1ccc(NCc2ccc([N+](=O)[O-])s2)cc1	–	–	–	11µM	–
CCCCC(=O)NC(=S)NNC(=O)c1ccc(OC)cc1	–	6.3µM	–	?	?
Cc1ccc(NC(=O)Cn2c(=O)n(Cc3ccco3)c(=O)c3sc4ccccc4c32)cc1C	·	·	–	–	–
Nc1cccc(CCc2nc3cc4ccccc4cc3[nH]2)c1	20µM	–	–	–	–
CCN(CC)c1ccc(C=NNC(=O)c2cc(-c3ccc(C)c(C)c3)n[nH]2)c(O)c1	·	·	–	·	·
CCN(CC)S(=O)(=O)c1ccc(C(=O)OCn2nnc3ccccc3c2=O)cc1	–	3.2µM	–	–	–
CCCn1c2ccccc2c2cc(C(=O)O)ccc21	–	–	–	6.31µM	–
CCc1ccccc1N(C)C(=O)C1CCCN(c2ncnc3c2nc2n3CCCCC2)C1 (configuration not stated)	·	·	–	11µM	–
COc1ccc(-c2nnc(SC(C)C(=O)O)o2)cc1 (configuration not stated)	·	–	–	–	–
Cc1cc(OC(=O)c2ccc(C(C)(C)C)cc2)c([N+](=O)[O-])c(=O)[nH]1	–	–	–	16µM	–
